# Assay results published in paper PMC5540273 (PLoS ONE, 2017).
# Tests used:
# Conditions in all cases: concentration: 1 μM, replicates: in singlicate; n = 1
# MAPKAPK5 = system: MAPKAPK5
# MARK1 = system: MARK1
# MARK2 = system: MARK2
# MARK3 = system: MARK3
# MARK4 = system: MARK4
# MAST1 = system: MAST1
# MEK1 = system: T1, MEK1
# T1 construct: gene MAP2K1
# MEK2 = system: T2, MEK2
# T2 construct: gene MAP2K2
# MEK3 = system: T3, MEK3
# T3 construct: gene MAP2K3
# MEK4 = system: T4, MEK4
# T4 construct: gene MAP2K4
# 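Further: KINOMEscan kinase panel screen.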
Structure (SMILES),%Inh (MAPKAPK5) [%],%Inh (MARK1) [%],%Inh (MARK2) [%],%Inh (MARK3) [%],%Inh (MARK4) [%],%Inh (MAST1) [%],%Inh (MEK1) [%],%Inh (MEK2) [%],%Inh (MEK3) [%],%Inh (MEK4) [%]
Cc1ccc(NC(=O)c2ccnc(N3CCCCC3)c2)cc1-c1ccc(C(=O)NCC2CC2)cc1 [GW775610],5,0,14,0,2,37,4,0,45,0
Cn1cc(-c2ccc3c(c2)CCN3C(=O)Cc2cc(F)cc(F)c2F)c2c(N)ncnc21 [GSK2634140],0,0,0,0,0,0,0,0,0,37
COc1cccc(NC(=O)NCCNc2ccnc(Nc3ccc(F)cc3)n2)c1 [GSK1379879],0,0,0,0,5,0,19,0,10,5
Nc1ncc(-c2ccc3nccc(-c4ccncc4)c3c2)cc1S(=O)(=O)N1CCCCC1 [GSK1693850],0,0,15,0,0,0,0,0,13,33
COc1ccc(C)c(Nc2ccnc(Nc3ccc(-c4cnc[nH]4)cc3)n2)c1.Cl [GW784041],0,9,0,14,24,0,31,55,0,0
CCNC(=O)/C=C/c1n[nH]c2cc(Sc3ccccc3C(=O)NC)ccc12,18,0,34,0,3,0,17,18,14,0
CN(c1ccc(NC(=O)Nc2cccc(Cl)c2)cc1)c1ccnc(N)n1.Cl [GW830707],0,0,0,43,5,84,16,23,0,0
Cc1cc(-c2c(-c3ccc(F)cc3)ncn2CCCN2CCOCC2)nc(N)n1 [SB-222517],0,23,0,0,32,14,21,47,23,26
CCn1c(-c2nonc2N)nc2c(-c3ccccc3)ncc(OCCCN)c21.O=C(O)C(F)(F)F.O=C(O)C(F)(F)F [GSK260205],0,0,0,0,0,28,0,0,0,13
CCn1cnc2c(NCc3ccccc3)ncnc21 [SKF-96418],0,3,0,27,14,67,20,37,40,23
Cc1ccc(NC(=O)c2ccc(Cl)c(Cl)c2)cc1-c1ccc(C(=O)Nc2ccncc2)cc1 [GSK1398460],0,7,0,0,16,0,0,0,0,0
CC(C)(C)c1ccc(C(=O)Nc2cn3cc(-n4ccnc4)ccc3n2)cc1,0,0,3,0,0,38,5,6,0,38
Nc1ncnc2scc(-c3ccc(NC(=O)Cc4cc(F)ccc4F)cc3)c12.O=C(O)C(F)(F)F [SB-731254-M],10,27,31,0,6,21,24,19,23,18
Cn1cc(-c2cnc(N)c3c(-c4ccc5c(c4)CCN5C(=O)Cc4ccccc4)csc23)cn1 [GSK2593074],0,0,5,0,9,25,36,23,23,56
CN(c1ccc2c(c1)nc(NCc1ccccc1)n2C)c1ccnc(Nc2ccc(CS(C)(=O)=O)cc2)n1.Cl [GW811603],0,30,0,0,5,31,0,0,51,34
Cc1ccc(NC(=O)c2cccc(N3CCCCC3)c2)cc1-c1ccc(C(=O)NCC2CC2)cc1 [GSK1917008],0,0,0,20,10,0,0,0,0,8
COc1cc(Nc2nccc(N3CCC(NS(=O)(=O)c4ccc(NC(C)=O)cc4)CC3)n2)cc(OC)c1OC [GSK1379825],0,14,1,0,15,13,0,0,6,14

Structure (SMILES),%Inh (MAPKAPK5) [%],%Inh (MARK1) [%],%Inh (MARK2) [%],%Inh (MARK3) [%],%Inh (MARK4) [%],%Inh (MAST1) [%],%Inh (MEK1) [%],%Inh (MEK2) [%],%Inh (MEK3) [%],%Inh (MEK4) [%]
O=C(Nc1n[nH]c2nc(-c3ccccc3)ccc12)C1CC1 [SB-708999],0,0,0,0,8,22,6,0,0,0
CN(C)c1ncnc2nc[nH]c12 [SKF-31736],0,0,9,23,9,49,28,46,54,8
O=C(Nc1c(F)cccc1F)c1cc(C(=O)c2ccccc2F)c[nH]1 [GSK1326180],0,0,0,3,9,0,0,0,0,10
CS(=O)(=O)c1cccc(CNc2nc(Nc3ccc4c(c3)CCC(=O)N4)ncc2C(F)(F)F)c1,0,35,16,56,46,0,0,58,61,56
Cc1ccc(O)cc1Nc1ccnc2cc(-c3ccc(CN4CCCCC4)o3)ccc12 [GW557777],0,8,8,0,0,0,17,30,2,0
CCOc1nccc(-c2c(-c3ccc(F)cc3)ncn2C2CCNCC2)n1 [SB-249175],39,3,29,0,0,0,28,31,43,21
COc1ccc(NC(=O)c2ccoc2)cc1-c1ccc(C(=O)NCC2CC2)cc1 [GW810437],0,17,0,47,18,56,13,24,36,0
COC(=O)Nc1nc2ccc(Oc3ccc(NC(=O)Nc4cc(C(F)(F)F)ccc4F)cc3)cc2[nH]1.Cl [GW654607],0,0,0,0,0,0,0,0,0,15
N#CC1(c2cccc(C(=O)Nc3cccc(Oc4ccc5nc(NC(=O)C6CC6)sc5n4)c3)c2)CC1,0,0,0,0,0,0,18,19,11,0
COc1cccc(C2=C(Nc3cccc(O)c3)C(=O)NC2=O)c1 [SB-390771],0,0,0,1,8,4,0,0,0,0
N#Cc1cnc2cc(-c3cnc(CNCCN4CCOCC4)s3)ccc2c1Nc1ccc(Oc2ccccc2)cc1 [GW664114],0,35,0,9,5,0,100,100,9,80
O=C1NC(=O)C(c2ccccc2Cl)=C1Nc1cccc(Cl)c1 [SB-342409],0,0,0,2,0,0,2,5,0,0
COc1cccc(-c2nc(-c3ccccc3)[nH]c2-c2ccncc2)c1 [SB-610250],0,0,0,0,0,22,0,0,0,0
Cc1ccc(C)c(NC(=O)Nc2ccc(C)c(-c3ccc(C(=O)Nc4ccncc4)cc3)c2)c1 [GSK1398473],0,0,0,0,3,0,0,0,0,26
Cc1ccc(-c2ccc3occ(-c4ccc(S(C)=O)cc4)c3c2)nn1 (stereo not drawn),0,0,14,16,4,0,0,4,0,0
COc1cccc2c(-c3ccncc3)c(-c3ccc(F)cc3)nn12 [GW468513],0,0,0,0,3,15,0,1,0,19
